# In the supplement of paper PMC8387472:
# Legend:
# Assay in all cases: fraction of edited reads among all mapped reads; higher = more Cas9 editing
# Details in all cases: mESC; 2uM; 72 h treatment, harvest day 5
# [1] = compound: CC(=O)O/N=C1\C(=O)N(Cc2cc(Cl)ccc2Cl)c2ccc(Cl)cc21
# [2] = compound: CC(C)(C#N)c1ccc(N2C(=O)OCc3cnc4ccc(-c5cnc6ccccc6c5)cc4c32)cc1
# [3] = compound: CCCCOc1c(C(=O)c2c(F)cc(C)cc2F)c[nH]c2nncc1-2
# [4] = compound: CCN1CCN(CC(=O)Nc2ccc(-c3cccc4c(=O)cc(N5CCOCC5)oc34)c3sc4ccccc4c23)CC1
# [5] = compound: CCc1c2c(nc3ccc(OC(=O)N4CCC(N5CCCCC5)CC4)cc13)-c1cc3c(c(=O)n1C2)COC(=O)[C@]3(O)CC [Irinotecan HCl Trihydrate]
# [6] = compound: CCn1c(=O)c(-c2ccc(Cl)cc2Cl)cc2cnc(Nc3ccc(N4CCNCC4)c(F)c3)nc21
# [7] = compound: CNc1ccc([N+](=O)[O-])c(Nc2ccc3[nH]ncc3c2)n1
# [8] = compound: CO[C@H]1/C=C/O[C@@]2(C)Oc3c(C)c(O)c4c(O)c(c(/C=N/N5CCN(C6CCCC6)CC5)c(O)c4c3C2=O)NC(=O)/C(C)=C\C=C\[C@H](C)[C@H](O)[C@@H](C)[C@@H](O)[C@@H](C)[C@H](OC(C)=O)[C@@H]1C [Rifapentine]
# [9] = compound: COc1ccccc1-c1cc(Nc2cccc(CS(N)(=O)=O)c2)ncn1
# [10] = compound: C[C@@H]1CN(CC(=O)Nc2ccc3c(c2)Cc2cccc(-c4cc(=O)cc(N5CCOCC5)o4)c2S3)C[C@H](C)O1
# [11] = compound: Cc1cc(C)nc(SCC(=O)Nc2ncc(Cc3cccc4ccccc34)s2)n1
# [12] = compound: Cc1ccc(C(=O)NCCCCCC(=O)Nc2ccccc2N)cc1
# [13] = compound: Cc1cccc(CC(=O)N2CCc3c2ccc(-c2cn(C)c4ncnc(N)c24)c3F)n1
# [14] = compound: NC(=O)c1ccc2nc(-c3ccc(Oc4ccc(Cl)cc4)cc3)[nH]c2c1 [Chk 2 inhibitor II (BML-277)]
# [15] = compound: Nc1cc(F)ccc1NC(=O)c1ccc(CNC(=O)/C=C/c2cccnc2)cc1 [Tucidinostat (Chidamide)]
# [16] = compound: Nc1nc2[nH]cc(CCc3ccc(C(=O)N[C@@H](CCC(=O)O)C(=O)O)cc3)c2c(=O)[nH]1 [Pemetrexed]
# [17] = compound: Nc1ncnc2c1c(-c1cnc3[nH]ccc3c1)nn2C1CCCC1
# [18] = compound: O=C(c1cccc(Cl)c1F)N1CCN(Cc2cccc(Nc3nccs3)n2)CC1
# [19] = compound: O=C1Cc2c([nH]c3ccc(Br)cc23)-c2ccccc2N1 [Kenpaullone]
# [20] = compound: O=c1c(-c2ccc(O)cc2)coc2cc(O)cc(O)c12 [Genistein]
Target,fraction of edited reads among all mapped reads [1],fraction of edited reads among all mapped reads [2],fraction of edited reads among all mapped reads [3],fraction of edited reads among all mapped reads [4],fraction of edited reads among all mapped reads [5],fraction of edited reads among all mapped reads [6],fraction of edited reads among all mapped reads [7],fraction of edited reads among all mapped reads [8],fraction of edited reads among all mapped reads [9],fraction of edited reads among all mapped reads [10],fraction of edited reads among all mapped reads [11],fraction of edited reads among all mapped reads [12],fraction of edited reads among all mapped reads [13],fraction of edited reads among all mapped reads [14],fraction of edited reads among all mapped reads [15],fraction of edited reads among all mapped reads [16],fraction of edited reads among all mapped reads [17],fraction of edited reads among all mapped reads [18],fraction of edited reads among all mapped reads [19],fraction of edited reads among all mapped reads [20]
"47.0 (DMSO control at this site: 1-bp insertion 0.095, MH deletion 0.585, edited 0.118) GAGTGGTCCCGAGCCAGGAACTGTGTGTGTTGCAGGGGGGCAGTAACTCCCCAACTCCCTC",0.124,0.13,0.135,0.0496,0.156,0.121,0.151,0.198,0.151,0.0862,0.199,0.123,0.171,0.143,0.0948,0.12,0.129,0.0848,0.244,0.148
"4.0 (DMSO control at this site: 1-bp insertion 0.146, MH deletion 0.523, edited 0.125) ACGCCTTAGTGCACGAGTGACGGGATAATGTGGTCTCAGGTAATTGATAGGCTTCCAACTT",0.157,0.149,0.155,0.0719,0.194,0.136,0.182,0.243,0.188,0.0881,0.237,0.155,0.209,0.166,0.13,0.16,0.15,0.0959,0.306,0.175
"33.0 (DMSO control at this site: 1-bp insertion 0.008, MH deletion 0.771, edited 0.112) CATTAAGAGCAGCTGCCGGCCCCCAAGTGGACAGAGCTGGCCCTGCTGATTCAACAGTGCA",0.133,0.111,0.123,0.0458,0.162,0.115,0.126,0.211,0.163,0.0718,0.187,0.109,0.168,0.147,0.108,0.111,0.108,0.0838,0.237,0.146
"28.0 (DMSO control at this site: 1-bp insertion 0.035, MH deletion 0.77, edited 0.142) TGGTTCTTCCTTTGTAGAGAGTGTTCATCTGGGAATCTGGGACTTGGATGAGACAATCATT",0.171,0.174,0.171,0.0787,0.217,0.16,0.181,0.291,0.196,0.0747,0.267,0.152,0.212,0.19,0.126,0.14,0.153,0.11,0.297,0.198
"40.0 (DMSO control at this site: 1-bp insertion 0.072, MH deletion 0.192, edited 0.189) GCGAATCAACTGTTCAACAACAGCAGCAGCCACCTGGAGGACTACAGTGGCCTGTCCGTGT",0.203,0.198,0.224,0.0829,0.259,0.184,0.242,0.327,0.271,0.219,0.334,0.199,0.298,0.238,0.193,0.179,0.201,0.142,0.432,0.24
"35.0 (DMSO control at this site: 1-bp insertion 0.01, MH deletion 0.72, edited 0.098) CCACTTTTAGAGAGGGTGAAAATCATCAGTTATCATCAGGGCAACAAATTGCTTTCTCCTA",,0.143,,0.0527,0.166,0.111,0.148,0.208,0.151,0.0395,0.179,0.117,0.147,0.122,0.0981,0.104,0.108,0.0696,0.209,0.151
21.0 CGATTGAGAGTCAAACGGGCCAGAAAACTCCGGGAACGGGCCAGAAAACTCCGGGGCATGG,0.124,0.106,0.132,0.0441,0.152,,0.141,0.199,0.144,0.046,0.198,0.121,,0.14,0.116,0.124,0.103,,0.273,0.136
"3.0 (DMSO control at this site: 1-bp insertion 0.109, MH deletion 0.149, edited 0.09) TGCTAGCGCCCCCACAAAGCGGACCAGCCAGCACTATAGGGAATAAGGCCAACTTGCACCC",0.101,0.0887,0.115,0.0444,0.124,0.099,0.103,0.178,0.123,0.0619,0.162,0.0928,0.145,0.126,0.0815,0.12,0.0841,0.0816,0.193,0.13
"17.0 (DMSO control at this site: 1-bp insertion 0.112, MH deletion 0.348, edited 0.058) CCATAGCGCGATAAATATGACGGCTCATCCTGTATGACGGCTCATCCTGTATCAACTGTCC",0.0666,0.0797,0.0794,0.0411,0.0882,0.0594,0.0812,0.115,0.0964,0.0394,0.123,0.0669,0.086,0.0753,0.0619,0.0836,0.0703,0.0546,0.184,0.0864
8.0 GCATGCGTGTTTTGGGACAATGTAGTATACATTTGGGAGGCTCTCAGCTTTTCCCAATAAA,0.0233,0.0207,0.0186,,,,,,,,0.021,,,,0.0159,0.0154,0.0205,,0.0456,
